Experimental data reported in the supplement of paper PMC12494721.
Structures can show the parent of a compound that is named as a salt.

Experiments:
Settings in all cases: incubation time: 27 h, anaerobic, 37 °C;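 for the amine columns active = adjusted P below 0.05 in both replicates with a change the same way and a mean fold change under 0.8 or over 1.25; inactive = the rest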
[1] = tested on: Clostridium sporogenes DSM 1664; experiment: growth (OD595) fold change vs plate DMSO controls (fold change (ratio)); higher = more growth
Method in brief: (§1)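 To obtain OD, 595 nm absorbance readings were blank-subtracted, corrected for compound background using 20 µM compound solutions in water, and multiplied by a calibration factor of 5. They came from 96-well mGAM cultures grown anaerobically for 27 h at 37 °C and shaken before reading. Growth is the fold change relative to the median of plate DMSO controls. Two biological replicates were averaged, and fold changes above 1.5 were set to NA.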

Escherichia coli IAI1 [2] = experiment: as above
Method in brief: as §1

[3] = tested on: Klebsiella aerogenes DSM 30053; experiment: as above
Method in brief: as §1

[4] = tested on: Ruminococcus gnavus DSM 108212; experiment: as above
Method in brief: as §1

[5] = tested on: Klebsiella aerogenes DSM 30053; experiment: fold change of Histamine concentration vs plate DMSO controls (fold change (ratio)); higher = more amine produced, active = hit call of the paper (significant change in both replicates, either direction)
Method in brief: (§2)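 Anaerobic mGAM cultures of four gut bacterial strains were grown at 37 °C for 27 h in 80 µL wells, starting at OD 0.1 before 1:1 dilution. Compounds were at 20 µM final (sweeteners 50 µM). Whole cultures were extracted with cold acetonitrile/methanol containing 0.1% formic acid and centrifuged. Amines were quantified by LC–triple-quadrupole MS (dynamic MRM) against external calibration curves and drift-corrected within batch. Each value is the fold change versus plate DMSO controls, averaged over 2 biological replicates.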

[6] = tested on: Clostridium sporogenes DSM 1664; experiment: fold change of Tryptamine concentration vs plate DMSO controls (fold change (ratio)); higher = more amine produced, active = hit call of the paper (significant change in both replicates, either direction)
Method in brief: as §2

[7] = tested on: Ruminococcus gnavus DSM 108212; experiment: as above
Method in brief: as §2

Escherichia coli IAI1 [8] = experiment: fold change of Putrescine concentration vs plate DMSO controls (fold change (ratio)); higher = more amine produced, active = hit call of the paper (significant change in both replicates, either direction)
Method in brief: as §2

[9] = tested on: Klebsiella aerogenes DSM 30053; experiment: as above
Method in brief: as §2

Escherichia coli IAI1 [10] = experiment: fold change of Cadaverine concentration vs plate DMSO controls (fold change (ratio)); higher = more amine produced, active = hit call of the paper (significant change in both replicates, either direction)
Method in brief: as §2

[11] = tested on: Klebsiella aerogenes DSM 30053; experiment: as above
Method in brief: as §2

[12] = tested on: Ruminococcus gnavus DSM 108212; experiment: fold change of 2-Phenylethylamine concentration vs plate DMSO controls (fold change (ratio)); higher = more amine produced, active = hit call of the paper (significant change in both replicates, either direction)
Method in brief: as §2

| Compound | growth [1] | growth (Escherichia coli IAI1 [2]) | growth [3] | growth [4] | fold change of Histamine concentration [5] | fold change of Tryptamine concentration [6] | fold change of Tryptamine concentration [7] | fold change of Putrescine concentration (Escherichia coli IAI1 [8]) | fold change of Putrescine concentration [9] | fold change of Cadaverine concentration (Escherichia coli IAI1 [10]) | fold change of Cadaverine concentration [11] | fold change of 2-Phenylethylamine concentration [12] |
| --- | --- | --- | --- | --- | --- | --- | --- | --- | --- | --- | --- | --- |
| CN1CCC[C@@H]1CCO[C@](C)(c1ccccc1)c1ccc(Cl)cc1 [Clemastine fumarate] (20 µM) | 1.2 | 1.02 | 1.09 | 0.749 | 0.843 (inactive) | 1 (inactive) | 0.851 (inactive) | 1.06 (inactive) | 0.975 (inactive) | 1.12 (inactive) | 1.03 (inactive) | 0.886 (inactive) |
| CCN(CC)CCNC(=O)COc1ccc(OC)cc1 [Mefexamide hydrochloride] (20 µM) | 0.963 | 1.01 | 1.08 | 1.05 | 0.874 (inactive) | 1.07 (inactive) | 1.01 (inactive) | 1.02 (inactive) | 0.961 (inactive) | 1.05 (inactive) | 1.02 (inactive) | 0.977 (inactive) |
| NCCc1c[nH]cn1 [Histamine dihydrochloride] (20 µM) | 0.927 | 1.16 | 1.01 | 0.893 | 1.05 (inactive) | 1.05 (inactive) | 1.06 (inactive) | 1.16 (inactive) | 1.02 (inactive) | 0.952 (inactive) | 0.992 (inactive) | 1.05 (inactive) |
| CCCCc1cc2ccccc2c(OCCN(C)C)n1 [Dimethisoquin hydrochloride] (20 µM) | 0.969 | 1.01 | 1.1 | 0.962 | 0.872 (inactive) | 0.946 (inactive) | 0.91 (inactive) | 1.07 (inactive) | 0.983 (inactive) | 1.06 (inactive) | 0.994 (inactive) | 0.96 (inactive) |
| Cc1ccc(/C(=C\CN2CCCC2)c2ccccn2)cc1 [Triprolidine hydrochloride] (20 µM) | 1.08 | 1.01 | 0.998 | 1.1 | 1.05 (inactive) | 1.02 (inactive) | 1.01 (inactive) | 1.09 (inactive) | 1.02 (inactive) | 0.797 (inactive) | 0.987 (inactive) | 0.986 (inactive) |
| Nc1ccc(S(=O)(=O)Nc2ncccn2)cc1 [Sulfadiazine] (20 µM) | 0.978 | 0.939 | 1.06 | 0.958 | 0.966 (inactive) | 0.955 (inactive) | 0.997 (inactive) | 0.976 (inactive) | 1 (inactive) | 1.03 (inactive) | 1.01 (inactive) | 1.02 (inactive) |
| CC(C)(C)c1ccc(C(O)CCCN2CCC(C(O)(c3ccccc3)c3ccccc3)CC2)cc1 (stereo unspecified) [Terfenadine] (20 µM) | 1.21 | 1 | 1.09 | 1.21 | 0.886 (inactive) | 1.06 (inactive) | 0.754 (active) | 1 (inactive) | 0.97 (inactive) | 1.05 (inactive) | 1.01 (inactive) | 0.815 (inactive) |
| COc1c(-c2ccc3cc(NS(C)(=O)=O)ccc3c2)cc(-n2ccc(=O)[nH]c2=O)cc1C(C)(C)C [Dasabuvir] (20 µM) | 1.04 | 0.964 | 1.01 | 0.849 | 0.969 (inactive) | 0.847 (inactive) | 0.747 (active) | 1.01 (inactive) | 0.999 (inactive) | 0.989 (inactive) | 0.99 (inactive) | 0.754 (inactive) |
| CCN(CC)C(=O)/C(C#N)=C/c1cc(O)c(O)c([N+](=O)[O-])c1 [Entacapone] (20 µM) | 0.868 | 0.974 | 1.06 | 1.07 | 1.01 (inactive) | 0.961 (inactive) | 0.929 (inactive) | 0.993 (inactive) | 1.03 (inactive) | 0.977 (inactive) | 0.995 (inactive) | 0.896 (inactive) |
| NS(=O)(=O)c1cc(C(=O)O)c(NCc2ccco2)cc1Cl [Furosemide] (20 µM) | 0.941 | 1.01 | 1.04 | 1.22 | 0.987 (inactive) | 0.964 (inactive) | 1.01 (inactive) | 1.04 (inactive) | 0.984 (inactive) | 0.995 (inactive) | 0.988 (inactive) | 0.964 (inactive) |
| CCCNCC(O)COc1ccccc1C(=O)CCc1ccccc1 (stereo unspecified) [Propafenone hydrochloride] (20 µM) | 1.01 | 0.96 | 1.12 | 0.759 | 0.848 (inactive) | 1.01 (inactive) | 1.03 (inactive) | 0.987 (inactive) | 0.99 (inactive) | 1.05 (inactive) | 1.02 (inactive) | 1.06 (inactive) |
| O=c1oc2ccccc2c(O)c1Cc1c(O)c2ccccc2oc1=O [Dicumarol] (20 µM) | 0.886 | 0.961 | 1.04 | 0.883 | 1 (inactive) | 0.989 (inactive) | 0.949 (inactive) | 0.993 (inactive) | 1 (inactive) | 1.01 (inactive) | 1.01 (inactive) | 1.02 (inactive) |
| C[C@@H](NCCCc1cccc(C(F)(F)F)c1)c1cccc2ccccc12 [Cinacalcet hydrochloride] (20 µM) | 0.918 | 1.02 | 1.03 | 1.2 | 0.977 (inactive) | 0.995 (inactive) | 0.807 (inactive) | 1.11 (inactive) | 1.01 (inactive) | 0.693 (inactive) | 0.999 (inactive) | 0.946 (inactive) |
| Oc1c(I)cc(Cl)c2cccnc12 [Clioquinol] (20 µM) | 0.876 | 0.817 | 0.978 | 0.671 | 1.03 (inactive) | 0.976 (inactive) | 0.628 (active) | 0.906 (inactive) | 1.01 (inactive) | 1.09 (inactive) | 0.991 (inactive) | 0.809 (inactive) |
| CCOC(=O)c1c(N)sc2c1CCN(Cc1ccccc1)C2 [Tinoridine hydrochloride] (20 µM) | 1.15 | 0.977 | 0.967 | 1.14 | 1.03 (inactive) | 0.982 (inactive) | 0.922 (inactive) | 1.01 (inactive) | 1 (inactive) | 0.954 (inactive) | 0.976 (inactive) | 0.875 (inactive) |
| COc1ccc2cc(CCC(C)=O)ccc2c1 [Nabumetone] (20 µM) | 1 | 0.792 | 1.01 | 0.995 | 0.912 (inactive) | 0.926 (inactive) | 0.944 (inactive) | 0.871 (inactive) | 0.974 (inactive) | 1.09 (inactive) | 1.01 (inactive) | 0.946 (inactive) |
| CN(C)CCCSC(=N)N [Dimaprit dihydrochloride] (20 µM) | 1.04 | 1.04 | 1.02 | 1.03 | 0.939 (inactive) | 0.955 (inactive) | 1.07 (inactive) | 1 (inactive) | 0.996 (inactive) | 0.998 (inactive) | 0.993 (inactive) | 1.07 (inactive) |
| CC(C)(c1ccc(O)cc1)c1ccc(O)cc1 [Bisphenol A] (20 µM) | 0.972 | 1.04 | 1 | 0.996 | 1.01 (inactive) | 0.959 (inactive) | 0.976 (inactive) | 0.981 (inactive) | 0.988 (inactive) | 0.991 (inactive) | 0.985 (inactive) | 0.942 (inactive) |
| OC[C@H]1O[C@H](O[C@H]2[C@H](O)[C@@H](O)[C@H](O)O[C@@H]2CO)[C@H](O)[C@@H](O)[C@@H]1O [Maltose] (50 µM) | 1 | 1.03 | 1.03 | 1 | 0.966 (inactive) | 0.991 (inactive) | 0.984 (inactive) | 1.02 (inactive) | 0.996 (inactive) | 1.06 (inactive) | 0.999 (inactive) | 1.01 (inactive) |
| c1ccc2cc3c(ccc4ccccc43)cc2c1 [Benz[a]anthracene] (20 µM) | 1.13 | 0.981 | 1.02 | 0.97 | 1.07 (inactive) | 1.17 (inactive) | 1.12 (inactive) | 1.02 (inactive) | 0.901 (inactive) | 0.963 (inactive) | 1.17 (inactive) | 1.3 (inactive) |
| NS(=O)(=O)c1cc2c(cc1Cl)NC(Cc1ccccc1)NS2(=O)=O (stereo unspecified) [Benzylhydrochlorothiazide] (20 µM) | 1.04 | 1.05 | 0.986 | 0.982 | 0.96 (inactive) | 1.05 (inactive) | 1.06 (inactive) | 1.06 (inactive) | 0.971 (inactive) | 0.887 (inactive) | 1.01 (inactive) | 1.07 (inactive) |
| CC(=O)[C@H]1CC[C@H]2[C@@H]3C=CC4=CC(=O)CC[C@@]4(C)[C@@H]3CC[C@]12C [Dydrogesterone] (20 µM) | 1.08 | 0.983 | 0.99 | 0.994 | 1.03 (inactive) | 0.933 (inactive) | 0.978 (inactive) | 0.911 (inactive) | 1.01 (inactive) | 1.04 (inactive) | 0.983 (inactive) | 1 (inactive) |
| CCCN[C@H]1CCc2nc(N)sc2C1 [Pramipexole dihydrochloride] (20 µM) | 0.931 | 0.975 | 1.01 | 1.01 | 1.05 (inactive) | 0.946 (inactive) | 0.974 (inactive) | 0.977 (inactive) | 1.05 (inactive) | 0.98 (inactive) | 1.01 (inactive) | 0.923 (inactive) |
